# ± gives the standard deviation of the averaged measurements.
# Legend:
# DLD1 [1] = test: cell viability (CellTiter-Glo) relative to plate median (fraction of plate median); higher = more viable cells; conditions: 5 µM; treatment time 24 h; reporter: 7TFP
# Procedure, shortened: (§1)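 Cells were seeded in 384-well plates; these were colorectal cancer lines stably transduced with lentiviral 7TFP or TCF4/Wnt firefly luciferase reporters. After 24 h, library compounds went in at a final 5 µM, and exposure lasted 24 h. Parallel plates were then read for firefly luciferase or CellTiterGlo luminescence, each well normalised to its plate median, with two independent replicates averaged.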
# HCT116 = test: as above; conditions: 5 µM; treatment time 24 h; reporter: TCF4/Wnt
# Procedure, shortened: as §1
# SW480 [2] = test: as above; conditions: 5 µM; treatment time 24 h; reporter: 7TFP
# Procedure, shortened: as §1
# DLD1 [3] = test: TCF/Wnt firefly luciferase reporter signal relative to plate median (fraction of plate median); higher = higher Wnt reporter signal; conditions: 5 µM; treatment time 24 h; reporter: 7TFP
# Procedure, shortened: as §1
# SW480 [4] = test: as above; conditions: 5 µM; treatment time 24 h; reporter: 7TFP
# Procedure, shortened: as §1
Compound,cell viability (DLD1 [1]),cell viability (HCT116),cell viability (SW480 [2]),TCF/Wnt firefly luciferase reporter signal (DLD1 [3]),TCF/Wnt firefly luciferase reporter signal (SW480 [4])
CC1(C)CC2C1CCC1(C)OC2(C)CCC1O (stereo not given),1.045 ± 0.0071,1.1 ± 0.014,1.06 ± 0.028,1.02 ± 0.036,0.994 ± 0.094
CCC1(C)OC(=O)N(C)C1=O (stereo not given),1.04 ± 0.014,0.873 ± 0.078,0.908 ± 0.0028,0.965 ± 0.0085,0.956 ± 0.076
O=C(CCc1ccc(O)cc1)c1c(O)cc(O)cc1O[C@@H]1OC(CO)[C@@H](O)[C@@H](O)C1O (stereo not given in full),1.07 ± 0.064,1.01 ± 0.016,1.03 ± 0.021,0.909 ± 0.033,1.06 ± 0.092
CC(C)CCCC(C)C1CCC2C3CCC4CCCCC4(C)C3CCC12C (stereo not given),1,0.997 ± 0.033,0.9585 ± 0.00071,0.94 ± 0.042,1.02 ± 0.014
C[C@](N)(Cc1ccc(O)c(O)c1)C(=O)O,0.981 ± 0.098,0.996 ± 0.062,1.03 ± 0.028,1.04 ± 0.087,1.03 ± 0.12
Oc1ccc2c(c1)O[C@H](c1ccc(O)c(O)c1)[C@@H](O)C2,1.07 ± 0.014,1.04 ± 0.028,1.05 ± 0.096,0.926 ± 0.058,0.9675 ± 0.005
CN1CCN(CC/C=C2/c3ccccc3Sc3ccc(S(=O)(=O)N(C)C)cc32)CC1,1.07 ± 0.078,1.16 ± 0.042,1.07 ± 0.064,1.11 ± 0.078,0.983 ± 0.17
NS(=O)(=O)c1cc2c(cc1Cl)N=CNS2(=O)=O,0.965 ± 0.093,0.973 ± 0.081,0.891 ± 0.018,0.828 ± 0.18,0.984 ± 0.011
NC[C@@H]1O[C@H](O[C@H]2[C@@H](O)[C@H](O[C@@H]3[C@@H](O)[C@H](N)C[C@H](N)[C@H]3O[C@H]3O[C@H](CO)[C@@H](O)[C@H](O)[C@H]3N)O[C@@H]2CO)[C@H](N)[C@@H](O)[C@@H]1O,1.1 ± 0.035,0.975 ± 0.064,1.065 ± 0.0071,0.901 ± 0.043,0.995 ± 0.11
C[C@@H]1CC[C@H]2C(C)(C)[C@H]3C[C@@]12CC[C@@]3(C)O,1.02 ± 0.029,1.07 ± 0.057,1.03 ± 0.021,1.03 ± 0.014,0.94 ± 0.083
"COC(=O)[C@@H]1OC(=O)C2OC23[C@@]1(C)CCC1[C@]2(C)C(C[C@H](O)[C@]13C)C(C)(C)[C@H](OC(C)=O)C[C@@H]2OC(C)=O (stereo partly drawn) [7beta-HYDROXY-7-DESACETOXYKHIVORINIC ACID, METHYL ESTER]",1.01 ± 0.095,1.065 ± 0.0071,1.05,1.11 ± 0.18,1.03 ± 0.042
O=C([O-])[C@H]1/C(=C/CO)O[C@@H]2CC(=O)N21.[Li+],1.045 ± 0.0071,1.04 ± 0.064,1.02 ± 0.049,1.04 ± 0.092,1.125 ± 0.0071
N[C@@H]1CONC1=O,1.04 ± 0.11,1.05 ± 0.035,1.04 ± 0.061,1.05 ± 0.028,0.969 ± 0.21
C=CC(C1=CC(=O)C(OC)=CC1=O)c1ccc(O)cc1 (stereo not given),1.01,1.1 ± 0.021,1.02,0.879 ± 0.0028,0.877 ± 0.12
NC[C@H]1O[C@H](O[C@H]2[C@H](O)[C@@H](O[C@H]3O[C@H](CO)[C@@H](O)[C@H](N)[C@H]3O)[C@H](N)C[C@@H]2N)[C@H](N)[C@@H](O)[C@@H]1O,1.11 ± 0.028,0.997 ± 0.033,1.02 ± 0.052,1.03 ± 0.035,1.01 ± 0.021
CO[C@@H]1[C@H](O)[C@@H](C)O[C@@H](OC[C@H]2[C@@H]3O[C@H]3/C=C/C(=O)[C@@](C)(O)C[C@H](C)[C@H](O[C@@H]3O[C@H](C)C[C@H](OC)[C@H]3O)[C@@H](C)/C=C/C(=O)O[C@@H]2C)[C@@H]1OC [Chalcomycin],1.04 ± 0.083,1.1 ± 0.071,1.01 ± 0.048,0.869 ± 0.094,0.965 ± 0.034
CC1=Nc2ccc(Cl)cc2S(=O)(=O)N1,0.946 ± 0.016,1.06 ± 0.12,0.975 ± 0.05,1.135 ± 0.0071,0.86 ± 0.14
C/C=C(\C)C(=O)O[C@@H]1c2c(ccc3ccc(=O)oc23)OC(C)(C)[C@@H]1OC(C)=O,0.969 ± 0.011,0.92 ± 0.029,0.926 ± 0.047,0.997 ± 0.075,1.09 ± 0.057
COc1c(-c2ccccc2)oc2c(ccc3occc32)c1=O,1.03 ± 0.035,1.09 ± 0.078,1.03 ± 0.021,1.09 ± 0.078,1.05 ± 0.014
O=C1NS(=O)(=O)c2ccccc21,0.973 ± 0.052,1.1 ± 0.085,1.03 ± 0.044,1.1 ± 0.042,0.96 ± 0.14
CC(=O)[C@H]1CC[C@H]2[C@@H]3CCC4=CC(=O)CC[C@]4(C)[C@H]3CC[C@]12C,1.01 ± 0.078,1.02 ± 0.12,0.992 ± 0.025,0.979 ± 0.03,1.04 ± 0.028
CCN[C@@H]1C[C@H](N)[C@@H](O[C@H]2OC(CN)=CC[C@H]2N)[C@H](O)[C@H]1O[C@H]1OC[C@](C)(O)[C@H](NC)[C@H]1O,0.992 ± 0.026,0.903 ± 0.052,0.978 ± 0.025,0.906 ± 0.15,0.953 ± 0.021
Cc1cc(C2CCCCC2)n(O)c(=O)c1,1.02 ± 0.014,0.454 ± 0.12,1.24 ± 0.18,0.795 ± 0.077,1 ± 0.13
CCCCCc1c2c(cc(O)c1C(=O)O)OC(=O)c1c(cc(OC)cc1C(=O)CCCC)O2,0.958 ± 0.036,0.973 ± 0.14,1 ± 0.013,0.963 ± 0.034,1.05 ± 0.16
CN[C@H](CC(=O)O)C(=O)O,0.99 ± 0.028,0.966 ± 0.049,0.957 ± 0.0042,1.02 ± 0.014,0.85 ± 0.045
CN1CCC[C@@H]1Cc1c[nH]c2ccc(CCS(=O)(=O)c3ccccc3)cc12,0.943 ± 0.028,1.05 ± 0.12,0.956 ± 0.023,0.945 ± 0.18,1.04 ± 0.063
C#CCCCCCCCCCCCC(O)CC(O)COC(C)=O (stereo not given),1.02 ± 0.021,1.05 ± 0.089,1.06 ± 0.014,1.08 ± 0.12,0.941 ± 0.098
COc1c2ccoc2nc2c(OC)c(OCC(O)C(C)(C)O)ccc12 (stereo not given),1.02 ± 0.038,1 ± 0.014,1 ± 0.013,1.03 ± 0.047,1.02 ± 0.057
CCN(CC)CCNC(=O)COc1ccc(OC)cc1,0.875 ± 0.03,0.928 ± 0.035,0.973 ± 0.038,1.09 ± 0.064,1.02 ± 0.029
O=[N+]([O-])c1cccc2cn[nH]c12,1.015 ± 0.0071,0.987 ± 0.076,0.962 ± 0.047,1.1 ± 0.042,1.14 ± 0.021
